Some test systems named below: SK-MEL-2 melanoma; EKVX NSCLC; SN12C renal; UO-31 renal; TK-10 renal; ACHN renal; CAKI-1 renal; A498 renal; CCRF-CEM leukemia; MOLT-4 leukemia.
Common to all, as to assay: NCI-60 one-dose screen, 48 h (100 = growth as untreated, 0 = no growth, -100 = all killed)
What all share (conditions): 10 µM unless noted

About 83,000 compounds went through this panel and 20% of them were active in at least one assay; those are over-represented in the sample as a whole.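 96-well plates, one dose, 48 hours. Percent growth reported; active if below 10.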 Values without a mark were called inactive. Activity calls are given as the source filed them.

With `O=C(c1ccc(Cl)cc1Cl)N1c2ccccc2Sc2ccccc21`, the growth with SK-MEL-2 melanoma is 88.7%; in the test with EKVX NSCLC, 75.7%; with SN12C renal it was 66.9%; in the test with UO-31 renal, 65.3%; in the test on TK-10 renal, 73.3%; with ACHN renal, 60.7%. Besides, the results for the growth in the test with CAKI-1 renal, in the test with A498 renal and with CCRF-CEM leukemia were 50.5%, 68.9% and 57.2%, respectively.
Turning to `O=C(NCc1ccc2c(c1)OCO2)NCC1CCCC(CNC(=O)NCc2ccc3c(c2)OCO3)C1` (stereo not drawn), the growth in the test with SK-MEL-2 melanoma was 109%; in the test with EKVX NSCLC it was 106%; in the test with SN12C renal, 102%; in the test with UO-31 renal, 95.7%; in the test with TK-10 renal it was 101%; in the test on ACHN renal, 105%. Moreover, the growth in the test on CAKI-1 renal is 89.6%; with A498 renal it was 95.3%; with CCRF-CEM leukemia, 85.1%.
In the case of `c1ccc(CNc2ccc3nc(CCC4CCCCC4)[nH]c3c2)cc1`, the growth is 82.8% with SK-MEL-2 melanoma; 75.7% in the test on EKVX NSCLC; 62.8% in the test on SN12C renal; 37.5% with UO-31 renal; 84.2% in the test with TK-10 renal; 87% in the test on ACHN renal. Further, the growth in the test on CAKI-1 renal was 66.7%; in the test on A498 renal, 42.7%; in the test with CCRF-CEM leukemia it was 59.2%.
For the compound `Cc1cc(N2CCCCC2)nc(N2CCN(CC(=O)Nc3ccc4c(ccn4Cc4ccccc4)c3)CC2)n1`, the growth is 65.6% in the test on SK-MEL-2 melanoma; 62.1% in the test on EKVX NSCLC; 64.2% with SN12C renal; 30% with UO-31 renal; 84% in the test with TK-10 renal; 76.6% in the test with ACHN renal. For the same compound, the growth is 56.3% in the test with CAKI-1 renal, 8.63% (active) with A498 renal and 64.5% in the test on CCRF-CEM leukemia.
On to `COc1ccc(-c2ccc(=O)oc2C#Cc2cc(OC)c(OC)c(OC)c2)cc1O`, for which the growth in the test on SK-MEL-2 melanoma is 29.6%; in the test with EKVX NSCLC, 30.3%; with SN12C renal it was 21.2%; with UO-31 renal, 40.5%; with TK-10 renal, 52.5%; in the test on ACHN renal, 52%. Further, the results for the growth in the test on CAKI-1 renal, with A498 renal and in the test with CCRF-CEM leukemia were -15.6% (active), -0.779% (active) and 5.26% (active), respectively.
Turning to `C/C(=N\Nc1nc(C)cs1)c1cc2ccccc2o1`, the growth in the test on SK-MEL-2 melanoma is 104%; in the test with EKVX NSCLC, 56.3%; in the test on SN12C renal it was 91.8%; in the test with UO-31 renal it was 55.4%; with TK-10 renal, 134%; with ACHN renal, 86.6%. The growth was 75.9% with CAKI-1 renal, 99.9% in the test on A498 renal and 79.1% in the test on CCRF-CEM leukemia.
In the case of `COCC[C@H]1CCC/C=C/[C@@H]2C[C@H](O)C[C@H]2[C@H](O)/C=C/C(=O)O1`, the growth was -3.55% (active) in the test on SK-MEL-2 melanoma; 4.95% (active) in the test on EKVX NSCLC; 8.16% (active) in the test on SN12C renal; 10.9% with UO-31 renal; -38.5% (active) with TK-10 renal; 4.75% (active) in the test with ACHN renal. The growth in the test on CAKI-1 renal is -18.6% (active); in the test with A498 renal it was -31.1% (active); with CCRF-CEM leukemia it was 17.6%.
With `Cc1ccc(/C=C(\C#N)C(=O)Nc2ncc(Cc3cc(Cl)ccc3Cl)s2)o1`, the growth with SK-MEL-2 melanoma was 45.9%; with EKVX NSCLC, 60.4%; in the test with SN12C renal, 58.9%; with UO-31 renal, 31.7%; with TK-10 renal it was 44.1%; in the test on ACHN renal, 45.4%. Moreover, the growth was 23.7% with CAKI-1 renal, 40.5% in the test on A498 renal and 55.4% in the test with CCRF-CEM leukemia.
Consider `COc1cc(/C=C2\CN(S(=O)(=O)c3ccc(C)cc3)C/C(=C\c3cc(CN4CCCCC4)c(O)c(OC)c3)C2=O)cc(CN2CCCCC2)c1O`, for which the growth in the test on SK-MEL-2 melanoma is -73.7% (active); with EKVX NSCLC, -81% (active); in the test on SN12C renal it was -76.5% (active); in the test on UO-31 renal, -89.1% (active); with TK-10 renal it was -93.4% (active); with ACHN renal, -98.9% (active). Further, the growth with CAKI-1 renal was -89% (active); in the test on A498 renal, 90%; in the test on CCRF-CEM leukemia it was -6.3% (active); in the test with MOLT-4 leukemia it was -23.7% (active).
On to `CCOC(=O)c1c(NC(=O)c2ccc(C(C)(C)C)cc2)sc2cc(O)ccc12`, for which the growth was 112% in the test on SK-MEL-2 melanoma; 94.9% in the test on EKVX NSCLC; 99.6% with SN12C renal; 70.4% with UO-31 renal; 129% with TK-10 renal; 97.5% in the test with ACHN renal. For the same compound, the growth in the test on CAKI-1 renal is 85.9%; in the test with A498 renal it was 88.8%; in the test on CCRF-CEM leukemia, 80.1%; with MOLT-4 leukemia, 82.3%.
Consider `c1ccc2cc(Cn3c[n+](Cc4ccc5ccccc5c4)c4ccccc43)ccc2c1`, for which the growth was -61.7% (active) with SK-MEL-2 melanoma; 13.9% in the test with EKVX NSCLC; 5.14% (active) with SN12C renal; 53.6% in the test on UO-31 renal; -72% (active) with TK-10 renal; 46.2% with ACHN renal. Also, the growth is 84.7% with CAKI-1 renal, -2.59% (active) with A498 renal and -13.1% (active) in the test on CCRF-CEM leukemia.
For `CCCCn1sc(=O)n(Cc2ccc(CNC(=O)OCc3ccc4c(Cl)cc(Cl)c(O)c4n3)cc2)c1=O`, the growth is 85.6% in the test on SK-MEL-2 melanoma; 86.7% in the test with EKVX NSCLC; 57.6% with SN12C renal; 18.3% in the test on UO-31 renal; 78% in the test on TK-10 renal; 30.8% with ACHN renal. In addition, the growth in the test with CAKI-1 renal is 54.6%; with A498 renal, 91%; in the test on CCRF-CEM leukemia, 32%.
As for `CCCCc1oc2ccccc2c1C(=O)c1ccc(O)cc1`, the growth is 99.8% in the test with SK-MEL-2 melanoma; 92.3% with EKVX NSCLC; 71.2% with SN12C renal; 78.3% with UO-31 renal; 101% in the test with TK-10 renal; 88.8% with ACHN renal. The results for the growth in the test on CAKI-1 renal, in the test on A498 renal and with CCRF-CEM leukemia were 68.4%, 90.9% and 51.9%, respectively.
Consider `CCOC(=O)c1c(C)nc2c(c1N)CC(=O)N2Cc1cc(OC)c(OC)c(OC)c1`, for which the growth in the test with SK-MEL-2 melanoma was 27%; with EKVX NSCLC, 51.6%; in the test with SN12C renal, 74%; with UO-31 renal it was 62.2%; in the test on TK-10 renal it was 54.8%; in the test on ACHN renal it was 64.9%. Moreover, the growth in the test with CAKI-1 renal is 50.6%; with A498 renal, 35.8%; in the test with CCRF-CEM leukemia, 78.2%.

Source of the values: PubChem BioAssay (NCI).
